Measured values as given in PubChem BioAssay (EPA / NIEHS).
Inconclusive results are not listed. Active and inactive are the calls of the source. The calls were made as follows: active = hit-call score of the fitted dose curve at least 0.9, where 1 is the maximum; inconclusive = response in the unintended direction; inactive = score below 0.9.

Legend:
[1] = target: Cellular tumor antigen p53 (Homo sapiens) (UniProt P04637); assay: TOX21_p53_BLA_p2_ratio: Tox21 HCT-116 p53 Agonism Beta-lactamase Assay, Ratio, Phase 2 (AID 2283592)
Summary of the method: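 Gain-of-signal p53 agonism was scored from the beta-lactamase FRET ratio (460/530 nm, 405 nm excitation) in HCT116 cells treated 16 h at 37C, 5% CO2, with DMSO serving as negative control and baseline.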

[2] = target: Cellular tumor antigen p53 (Homo sapiens) (UniProt P04637); assay: TOX21_p53_BLA_p3_ratio: Tox21 HCT-116 p53 Agonism Beta-lactamase Assay, Ratio, Phase 3 (AID 2283596)
Summary of the method: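 HCT116 p53-bla cells (4000/well) given compound in DMSO (217-fold dilution) after 5 h, incubated 16 h at 37C. CCF4-AM substrate 2 h at room temperature; 460/530 nm emission ratio, gain fitted against DMSO.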

[3] = TOX21_p53_BLA_p4_viability: Viability Assessment in the Tox21 HCT-116 p53 Agonism Beta-lactamase Assay, Phase 4 (AID 2283597);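 also: hits lower the luminescence signal meaning cytotoxicity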
Summary of the method: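 Following a 16 h exposure at 37C, the treated HCT116 wells were first read for the FRET ratio. They were then lysed with CellTiter-Glo, and ATP luminescence was recorded after 30 min at room temperature.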

[4] = TOX21_p53_BLA_p5_viability: Viability Assessment in the Tox21 HCT-116 p53 Agonism Beta-lactamase Assay, Phase 5 (AID 2283600)
Summary of the method: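 After the 460/530 nm beta-lactamase measurement, the wells received an ATP-detection luciferase reagent; signal was read 30 min later at RT. Compound treatment lasted 16 h on cells pre-incubated 5 h post-seeding.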

[5] = target: Cellular tumor antigen p53 (Homo sapiens) (UniProt P04637); assay: TOX21_p53_BLA_p4_ratio: Tox21 HCT-116 p53 Agonism Beta-lactamase Assay, Ratio, Phase 4 (AID 2283601)
Summary of the method: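 HCT116 cells carrying an inducible beta-lactamase reporter were plated at 4000 cells/well, rested 5 h, then exposed to compounds in DMSO (217-fold dilution) for 16 h at 37C. CCF4-AM substrate was loaded 2 h at room temperature; 460/530 nm emission ratio scored gain-of-signal versus DMSO.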

[6] = target: Cellular tumor antigen p53 (Homo sapiens) (UniProt P04637); assay: TOX21_p53_BLA_p5_ratio: Tox21 HCT-116 p53 Agonism Beta-lactamase Assay, Ratio, Phase 5 (AID 2283599)
Summary of the method: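 HCT-116 cells carrying a p53-inducible beta-lactamase reporter were seeded at 4000 cells/well and dosed after 5 h with compound in DMSO (217-fold dilution). After 16 h at 37C, CCF4-AM substrate was added for 2 h, and the 460/530 nm emission ratio was scored as gain-of-signal versus DMSO.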

Measured: outcome

Cellular tumor antigen p53 (Homo sapiens), sequence (P04637 whole entry, looked up): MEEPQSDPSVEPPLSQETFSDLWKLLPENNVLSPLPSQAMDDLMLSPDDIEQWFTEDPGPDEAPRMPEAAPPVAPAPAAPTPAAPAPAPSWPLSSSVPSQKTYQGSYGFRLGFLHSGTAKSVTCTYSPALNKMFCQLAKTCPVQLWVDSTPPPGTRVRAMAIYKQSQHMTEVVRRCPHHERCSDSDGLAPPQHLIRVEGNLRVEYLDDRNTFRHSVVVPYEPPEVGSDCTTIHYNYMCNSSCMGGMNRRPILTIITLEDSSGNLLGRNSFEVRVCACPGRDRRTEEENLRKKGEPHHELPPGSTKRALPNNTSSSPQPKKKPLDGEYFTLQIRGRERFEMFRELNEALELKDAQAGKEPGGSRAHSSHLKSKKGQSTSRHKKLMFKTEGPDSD

COC(=O)c1cccc(Cl)c1
not listed: [6]
inactive: all other assays above

CO[C@@]1(NC(=O)C2SC(=C(C(N)=O)C(=O)O)S2)C(=O)N2C(C(=O)O)=C(CSc3nnnn3C)CS[C@@H]21 (some centres not stated)
inactive: [1] | [2] | [3] | [5]

C=Cc1ccccn1
inactive: [1] | [2] | [3] | [5]

COc1cc2nc(N3CCN(C(=O)c4ccco4)CC3)nc(N)c2cc1OC
inactive: [1] | [2] | [6] | [5]
